# Six1-Eya2 blk: blocks human Six1 binding to Eya2; AlphaScreen GST-Six1/His-Eya2 binding, biochemical; hits give low values; activity change, % (concentration not given with the values); 0.56% of 360,000 active; AID 651725; in the data active = activity change below about -65%; inconclusive = mostly about -30% to -63%
# Target sequence (O00167 whole entry, looked up): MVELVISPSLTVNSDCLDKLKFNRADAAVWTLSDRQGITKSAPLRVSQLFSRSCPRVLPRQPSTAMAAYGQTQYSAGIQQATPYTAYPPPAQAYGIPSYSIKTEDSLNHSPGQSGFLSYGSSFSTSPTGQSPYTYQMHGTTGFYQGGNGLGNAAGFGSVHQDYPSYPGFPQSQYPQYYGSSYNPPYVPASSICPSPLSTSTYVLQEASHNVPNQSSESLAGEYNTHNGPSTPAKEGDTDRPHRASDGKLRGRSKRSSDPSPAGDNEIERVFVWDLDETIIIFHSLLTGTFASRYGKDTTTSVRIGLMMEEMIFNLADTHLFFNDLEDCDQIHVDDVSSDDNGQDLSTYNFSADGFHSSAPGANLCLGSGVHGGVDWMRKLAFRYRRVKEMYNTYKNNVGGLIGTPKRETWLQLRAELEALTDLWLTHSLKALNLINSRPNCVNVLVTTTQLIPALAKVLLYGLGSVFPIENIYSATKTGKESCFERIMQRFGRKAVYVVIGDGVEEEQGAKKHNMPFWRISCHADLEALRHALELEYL
# Target sequence (Q15475 whole entry, looked up): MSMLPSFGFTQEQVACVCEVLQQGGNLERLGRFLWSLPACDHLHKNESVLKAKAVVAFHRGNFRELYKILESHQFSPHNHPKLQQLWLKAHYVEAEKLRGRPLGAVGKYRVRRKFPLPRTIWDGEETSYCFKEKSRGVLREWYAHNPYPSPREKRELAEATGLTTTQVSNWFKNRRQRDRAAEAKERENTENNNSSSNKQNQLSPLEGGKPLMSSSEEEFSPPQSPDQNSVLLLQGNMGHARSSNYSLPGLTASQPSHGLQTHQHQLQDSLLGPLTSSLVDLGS
#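 AlphaScreen with GST-Six1 and His-Eya2 (5X mix: 250 nM and 500 nM), glutathione donor and nickel acceptor beads; buffer 50 mM Tris pH 8.0, 300 mM NaCl, 1 mM TCEP; 1 h at 37 C in the dark.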
# DT40 TDP1 CPT: DT40-hTDP1 cell growth loss with CPT | Potency, µM (series often up to 46.2 µM), inactives show at the top dose activity change, negative = growth inhibition, hits mostly inhibitors | chicken DT40 Tdp1-/-;hTDP1 cells + 20 nM CPT, ATP luminescence, 48 h | 12% of 420,000 active; also: potency is read from the fitted curve at half-maximal effect; nearly all actives have a fitted effect of over 55% in size
#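 Chicken DT40 Tdp1-/- cells stably complemented with human TDP1 were seeded at 400 cells/well in medium containing 20 nM camptothecin, exposed to pin-transferred compounds, and grown at 37 °C for at least 48 hr. Viability was read as ATP luminescence.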
# TDP1 cell noCPT: qHTS for Inhibitors of human tyrosyl-DNA phosphodiesterase 1 (TDP1): qHTS in cells in absence of CPT. DT40 Tdp1-/- hTDP1 cells, no CPT, ATP luminescence, 48 h. Potency, µM (doses to about 46.2 µM), without a hit: top-dose activity change, negative = growth inhibition, actives largely listed as inhibitors. 15% of 420,000 active. AID 686978, 2013; also: potency is read from the fitted curve at half-maximal effect; nearly all actives have a fitted effect of over 55% in size
#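 Stably hTDP1-transfected Tdp1-null chicken DT40 cells were treated with library compounds minus camptothecin and grown for at least 48 hr at 37 °C, after which cellular ATP was quantified by luminescence.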
# IL1B secr inh: inflammasome signaling inhibition, IL-1 beta readout | THP-1 LPS/ATP IL-1B secretion, AlphaLISA, 16 h; hits give low values | activity change, % at 57.5 µM | 4.7% of 360,000 active | AID 743279; in the data active = activity change below about -50%; inconclusive = mostly about -30% to -49%
#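 Secreted IL-1B measured by AlphaLISA bead assay after 16 h compound exposure of THP-1 cells; compounds (final up to 57.5 uM) added 1 h before LPS (250 ng/mL) and ATP (1.25 mM) stimulation; lower signal means less secretion.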
# CtBP-E1A inh: inhibitors of CtBP/E1A interaction | 0.49% of 340,000 active | AID 651724 | activity change, % (test concentration not listed) | AlphaScreen GST-E1A/His-CtBP binding, 1536-well; hits give low values; in the data active = activity change below about -65%; inconclusive = mostly about -30% to -63%
#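 AlphaScreen with 125 nM GST-E1A and 125 nM His-CtBP (5X stocks) in Tris pH 8.0, 300 mM NaCl, BSA, Tween 20, TCEP. Compounds preincubated 2 h at 37 deg C, then glutathione donor/nickel acceptor beads added for 1 h at 37 deg C in dark.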
# TDP1 inh: blocks human tyrosyl-DNA phosphodiesterase 1; Q9NUW8; recombinant TDP1, AlphaScreen DNA substrate cleavage; Potency, µM (titrated, usually from 130 µM), inactives show at the top dose activity change, negative = inhibition, hits mostly inhibitors; 0.28% of 350,000 active; also: potency is read from the fitted curve at half-maximal effect; nearly all actives have a fitted effect of over 40% in size
#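 Recombinant human Tdp1 (E. coli-expressed, 1 nM final) preincubated with compounds 15 min at room temperature, then 5'-biotin/3'-phosphotyrosine-FITC DNA substrate (15 nM final) added for 5 min. AlphaScreen beads (10 ug/ml final) added 10 min; cleavage lowers signal.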
# Numbers without * were called inactive; ? = inconclusive; . = not tested or not shown; ! = repeats disagree; [ ] = dose if it differs, or a comment. Most compounds without a hit are left out; they make up all but 18% or so of the library. Unless noted, calls follow the shape of the dose curve; as a rule, active = well fitted curve in the direction sought with a large enough effect; inconclusive = small, poorly fitted or top-dose-only effect, or another doubt; inactive = no such curve, though single readings can be large; an effect the other way counts as inactive or inconclusive. % is scaled to controls: 0 for no effect and ±100 for the full control effect.
SMILES,Six1-Eya2 blk,DT40 TDP1 CPT,TDP1 cell noCPT,IL1B secr inh,CtBP-E1A inh,TDP1 inh
CC1CCCCN1CCCNC(=O)c1c(O)nc2ccccn2c1=O (configuration not stated),4,-15%,16%,2,4,2%
CCOC(=O)c1c(NC(=S)Nc2ccc(OCC)cc2)sc2c1CCN(C)C2,-11,-28%,-18%,-6,-15,8%
Cc1c(C(=O)NCc2ccc3c(c2)OCO3)sc2nc(-c3ccccc3)cn12,-6,?,15µM*,-17,-4,-2%
CCCCC(=O)NNC(=S)NC(=O)c1ccc([N+](=O)[O-])cc1,5,?,29µM*,30,-7,4%
Clc1ccc(-c2nnc(COc3ncnc4ccccc34)o2)cc1,3,4%,-7%,-13,-1,0%
CC1=Nc2cc(C(=O)NCCc3ccc(Cl)cc3)ccc2Sc2c(C)ccc(C)c21,.,.,.,.,.,9%
O=C(c1cc(COc2ccc(F)cc2Cl)on1)N(Cc1ccncc1)CC1CCCO1 (configuration not stated),2,?,?,-10,1,.
O=C(c1cc(-c2ccccc2Cl)nc2ccccc12)N1CCC1,-1,-28%,?,18,1,-10%
CC1=NN(C(=O)c2cc(C)nn2C)C(O)(C(F)(F)F)C1 (configuration not stated),-5,0.65µM*,0.92µM*,16,0,5%
S=C(NCc1ccco1)N1CCN(Cc2ccc(Cl)cc2Cl)CC1,-22,?,23µM*,?,-9,9%
O=C(N/N=C/c1c[nH]c2ccccc12)c1cc(-c2ccc3ccccc3c2)n[nH]1,-5,3.7µM*,?,-99*,-19,-2%
CCCCNC(=O)c1nc(-c2cnccn2)oc1-c1ccc(Cl)cc1,12,?,?,-22,11,.
Cc1cc(C)c(C(=O)/C=C/c2cccs2)c(=O)[nH]1,-5,?,?,-73*,6,1%
CC(=O)N1CCc2cc(Br)cc(S(=O)(=O)NCc3ccccn3)c21,0,11%,-14%,-11,-1,2%
COc1ccccc1NC(=O)Cn1c(=O)oc2ccccc21,4,2.9µM*,2.9µM*,-2,-1,0%
CCNC(=S)N/N=C(\C)c1cc2ccccc2o1,-14,?,?,-52*,-26,7%
Cc1cc(C)c(Cn2c(C3CC(=O)N(c4ccc(F)cc4)C3)nc3ccccc32)c(C)c1 (configuration not stated),.,-12%,?,.,.,3%
O=C(CCC(=O)c1cccs1)NNC(=O)c1cccc(Cl)c1,6,?,23µM*,22,-13,0%[0.505 µM]
O=C(/C=C/c1ccc(F)cc1)NC(=S)Nc1ccccc1O,-1,?,18µM*,?,-18,.
Cc1onc(-c2cccc(Cl)c2Cl)c1C(=O)O/N=C(\N)c1ccc([N+](=O)[O-])o1,-13,?,?,.,-7,8%
CCC(C)c1ccc(NC(=S)NCCn2cc(Br)cn2)cc1 (configuration not stated),-5,21µM*,15µM*,-52*,2,0%
O=C1c2cccc3cccc(c23)N1Cc1ccc(F)cc1,83,22%,9%,-13,67,-14%
Cc1oc2cc3oc(=O)c(CCC(=O)NCCN4CCOCC4)c(C)c3cc2c1C,0,21µM*,?,?,-1,.
Cc1ccc2oc3c(c(=O)c2c1)C(c1cccc(Cl)c1)N(CCCN1CCOCC1)C3=O (configuration not stated),5,?,?,0,-1,0%
CCC(NC(=O)c1ccccc1NC(=O)C(C)(C)C)C(=O)N1CCCC1 (configuration not stated),10,-10%,-28%,27,1,0%
SMILES,Six1-Eya2 blk,DT40 TDP1 CPT,TDP1 cell noCPT,IL1B secr inh,CtBP-E1A inh,TDP1 inh
N#Cc1ccc[n+](CC(=O)c2ccc(NC(=O)c3ccccc3)cc2)c1,4,10µM*,-22%,15,-1,3%
Cc1cccc(C2=NOC(=O)/C2=C\c2ccccc2F)c1,3,-24%,2.6µM*,26,.,-2%
COCCn1c(=O)cnc2cnc(N(C)C)nc21,.,1%,-18%,.,.,.
COc1ccc(-c2c(C(=O)c3ccccc3)[nH]c(N)c2C(=O)c2ccc(Br)cc2)cc1OC,-28,?,?,3,-1,.
CC(=O)c1ccc(Nc2ncnc3ccc(Br)cc23)cc1,-1,-22%,?,-3,1,.
Cc1nnc(NC(=O)CSC2CCCCC2)s1,1,1.8µM*,5.8µM*,3,5,3%
COc1cc(C(=O)NCC(=O)N/N=C/c2c(C)[nH]c3ccccc23)cc(OC)c1OC,-7,?,26µM*,-4,3,6%
CCOC(=O)c1ccc(NC(=O)c2nc(SC(C)C)ncc2Cl)cc1,.,16µM*,16µM*,.,.,5%
COc1ccc(OC)c(Nc2cc(C)nc3ccc(C)cc23)c1,-4,4.6µM*,5.2µM*,-77*,-14,.
CCCN1C(=S)SC(C)(C)C1/[N+]([O-])=C/c1cccnc1 (configuration not stated),10,-3%,-10%,7,-3,6%
CCOC(=O)c1c(NC(=O)CSc2nnc(-c3ccco3)o2)sc(C)c1C,-6,-29%,-20%,47,-4,0%
CCN(CC)C(=O)CSc1nc2ccc(NC(=O)CSc3nnc(COc4ccccc4C)n3C)cc2s1,-17,?,?,-13,-2,1%
COc1ccc(OC)c(NC(=O)C2CCCN(S(=O)(=O)c3ccc4[nH]c(=O)ccc4c3)C2)c1 (configuration not stated),.,?,23µM*,.,.,-5%
COc1ccc(C(=O)N/N=C/c2ccc(OC(=O)c3ccccc3)cc2)cc1,-3,-12%,-16%,-8,-2,1%
Cc1cccc(N(CC(=O)NC2CCCC2)C(=O)c2cc3cc4cccc(C)c4nc3s2)c1C,-1,18µM*,16µM*,?,6,4%
O=C(CN(CCc1ccccc1)C(=O)c1csnn1)NC1CCCC1,5,0%,-2%,0,0,-1%
O=S(=O)(/N=C(/Sc1ccc(Cl)cc1)c1ccccc1)c1ccccc1,.,10µM*,14µM*,.,.,?
COc1cc(C(=O)NCCSc2c(C)[nH]c3ccccc23)cc(OC)c1OC,.,?,15µM*,.,.,6%
Cn1c(=O)c(/C=C/c2ccc(F)cc2)nc2ccccc21,21,?,23µM*,-10,3,.
